Entries with a potency or affinity are not part of this list.

Our source for the Inhibition values is ChEMBL document CHEMBL4513146, “CO-ADD screening of Karazin Kharkiv National University (Ukraine) compounds”.

The first assay deals with Staphylococcus aureus. The note with it: Concentration 32 ug.mL-1;; ASSAY_TEST Inhibition of Bacterial Growth; detection method Absorption (OD600); MEDIA CAMHB; plate type 384well; NBS; CORNING #3640; time 18 hr.
As usually defined, the Inhibition is the relative decrease from the control value, in per cent. For `CC(C)CCn1c(=O)c2sccc2n2c(=O)n(CCOc3ccccc3)nc12`, the Inhibition is 0.45%.
Consider `COc1ccccc1-n1ccn2c(SCC(=O)c3ccc(C)cc3C)nnc2c1=O`, for which the Inhibition is 6.26%.
Same read-out and setting: to `Cc1cc(C)cc(N(Cc2cc(F)cc(F)c2)S(=O)(=O)c2cccn3c(C)nnc23)c1` belongs 9.54%.
The same measure, in the same setting: to `CCc1cccc(NC(=O)Cn2nc3ccc(SC(C)(C)C)nn3c2=O)c1` belongs 9.57%.
Still for that read-out and setting: to `CCOC(=O)N1CCN(C(=O)CCc2nnc3c4cc(-c5ccccc5)nn4ccn23)CC1` belongs 4.14%; to `N#Cc1ccc(NC(=O)Cn2nc3c(SCc4ccc(Cl)cc4)nccn3c2=O)cc1`, 9.38%.
Consider `Cc1nnc2ccc(S(=O)(=O)N(CC(=O)OC(C)(C)C)c3ccc4c(c3)OCO4)cn12`, for which the Inhibition came to 2.93%.
Still for that read-out and setting: to `Cc1ccc(CNC(=O)Cn2nc3c(N4CCN(c5ccccc5C)CC4)nccn3c2=O)cc1` belongs 4.45%; to `O=C(CSc1nnc2c(=O)n(-c3ccc(Br)cc3)ccn12)c1c[nH]c2ccccc12`, 12.46%.
On the same count and under the same terms, to `CCc1ccccc1Sc1nccn2c(=O)n(CC(=O)Nc3cccc(C)c3)nc12` belongs 2.29%; to `CCCn1c(=O)c2sccc2n2c(=O)n(CC(=O)c3ccc(OC)c(OC)c3)nc12`, 7.14%; to `Cc1cccc(N(C)C(=O)Cn2nc3cc(C)nc(Nc4ccc(C)c(F)c4)n3c2=O)c1`, -15.22%.
On the same count and under the same terms, under `CC(C)(C)Sc1ccc2nn(CC(=O)NCc3ccc(Cl)cc3)c(=O)n2n1` stands 1.41%.
In the case of `O=C(Cn1nc2c(N3CCOCC3)nccn2c1=O)NCc1ccc(F)cc1`, the Inhibition is on record as 19.72%.
Regarding `CCOc1ccc(-n2ccn3c(SCC(=O)NCc4ccccc4Cl)nnc3c2=O)cc1`, the Inhibition was 3.68%.
On the same count and under the same terms, under `O=C(CSc1nc2ccccc2n2cnnc12)NCc1ccccc1Cl` stands 1.47%; under `CCc1ccc(N(Cc2ccc(OC)cc2)S(=O)(=O)c2cccn3c(C)nnc23)cc1`, 5.17%; under `Cc1ccc(Sc2nccn3c(=O)n(CC(=O)Nc4ccccc4C)nc23)c(C)c1`, -3.06%.
Regarding `CCc1nnc2c(S(=O)(=O)N(Cc3cc(F)cc(F)c3)c3ccc(C)cc3)cccn12`, the Inhibition is listed as 10.46%.
With `Cc1ccc(Cl)cc1NC(=O)Cn1nc2c(SC3CCCCC3)nccn2c1=O`, the Inhibition worked out at 6.67%.
On to `O=C(CSc1nnc2ccc(C(=O)Nc3cccc(F)c3)cn12)Nc1ccc(F)c(F)c1`, for which the Inhibition came out at 8.43%.
In the case of `COc1ccc(NC(=O)Cn2nc3c(N4CCCC4)nccn3c2=O)cc1`, the Inhibition came out at 5.17%.
The same measure, in the same setting: under `CCc1ccccc1NC(=O)Cn1nc2c(SCc3ccc(Cl)cc3)nccn2c1=O` stands 9.03%; under `Cc1ccc(-n2ccn3c(=O)n(Cc4ccccc4Cl)nc3c2=O)cc1C`, 0.51%.
The same measure, in the same setting: under `O=C(NCc1ccccc1)c1ccc2nn(CC(=O)N3CCN(c4ccccc4F)CC3)c(=O)n2c1` stands 3.54%; under `O=c1n(Cc2cccc(C(F)(F)F)c2)nc2c(S(=O)(=O)N3CCCC3)cccn12`, 9.3%; under `O=c1c2nnc(SCc3ccccc3)n2ccn1-c1ccc(Br)cc1`, 12.69%.
Still for that read-out and setting: under `COC(=O)c1ccc(NC(=O)Cn2nc3c4sc(N5CCCC5)nc4ncn3c2=O)cc1` stands -12.82%.
Consider `COc1cccc(NC(=O)Cn2nc3ccc(-c4ccc(C)c(C)c4)nn3c2=O)c1`, for which the Inhibition was -14.65%.
Take `CC(C)Sc1ccc2nn(CC(=O)Nc3ccccc3F)c(=O)n2n1`: the Inhibition was -5.65%.
The same measure, in the same setting: to `COc1ccc(-c2nc(CSc3nc4ccccc4n4c(C(C)C)nnc34)c(C)o2)cc1OC` belongs -10.5%.
The same measure, in the same setting: under `Cc1ccc(-c2ccc3nn(CC(=O)Nc4ccc(Br)cc4F)c(=O)n3n2)cc1` stands 3.77%; under `CCOC(=O)N1CCN(C(=O)CCc2nnc3c4cc(-c5ccc(F)cc5)nn4ccn23)CC1`, 10.85%.
On the same count and under the same terms, to `COc1ccc(N2CCN(C(=O)Cn3nc4c(Oc5ccccc5)nccn4c3=O)CC2)cc1` belongs 16.39%; to `CCc1nnc2ccc(S(=O)(=O)N(Cc3ccc(F)cc3)c3ccccc3)cn12`, -1.95%; to `Cc1ccc(-c2ccc3nn(CC(=O)Nc4ccc(C(C)C)cc4)c(=O)n3n2)cc1C`, -10.47%.
Consider `CCOc1ccc(-n2ccn3c(SCC(=O)Nc4ccc(C)c(C)c4)nnc3c2=O)cc1`, for which the Inhibition is recorded as -4.99%.
The same measure, in the same setting: to `CC1CCN(C(=O)Cn2nc3n(Cc4cccs4)c(=O)c4sccc4n3c2=O)CC1` belongs 3.66%; to `COCCCNC(=O)CSc1nnc2c(=O)n(Cc3ccccc3)ccn12`, 7.01%.

The subject of another assay is Escherichia coli. The note with it: Concentration 32 ug.mL-1;; ASSAY_TEST Inhibition of Bacterial Growth; detection method Absorption (OD600); MEDIA CAMHB; plate type 384well; NBS; CORNING #3640; time 18 hr.
Consider `CC(C)CCn1c(=O)c2sccc2n2c(=O)n(CCOc3ccccc3)nc12`, for which the Inhibition was -7.84%.
Same read-out and setting: to `COc1ccccc1-n1ccn2c(SCC(=O)c3ccc(C)cc3C)nnc2c1=O` belongs -10.12%; to `Cc1cc(C)cc(N(Cc2cc(F)cc(F)c2)S(=O)(=O)c2cccn3c(C)nnc23)c1`, -1.86%.
Same read-out and setting: to `CCc1cccc(NC(=O)Cn2nc3ccc(SC(C)(C)C)nn3c2=O)c1` belongs -1.32%; to `CCOC(=O)N1CCN(C(=O)CCc2nnc3c4cc(-c5ccccc5)nn4ccn23)CC1`, -0.18%; to `N#Cc1ccc(NC(=O)Cn2nc3c(SCc4ccc(Cl)cc4)nccn3c2=O)cc1`, -2.23%.
The same measure, in the same setting: to `Cc1nnc2ccc(S(=O)(=O)N(CC(=O)OC(C)(C)C)c3ccc4c(c3)OCO4)cn12` belongs -7.09%; to `Cc1ccc(CNC(=O)Cn2nc3c(N4CCN(c5ccccc5C)CC4)nccn3c2=O)cc1`, -8.18%.
For the compound `O=C(CSc1nnc2c(=O)n(-c3ccc(Br)cc3)ccn12)c1c[nH]c2ccccc12`, the Inhibition is given as -2.65%.
Same read-out and setting: under `CCc1ccccc1Sc1nccn2c(=O)n(CC(=O)Nc3cccc(C)c3)nc12` stands -6.79%; under `CCCn1c(=O)c2sccc2n2c(=O)n(CC(=O)c3ccc(OC)c(OC)c3)nc12`, -1.62%.
On the same count and under the same terms, to `Cc1cccc(N(C)C(=O)Cn2nc3cc(C)nc(Nc4ccc(C)c(F)c4)n3c2=O)c1` belongs 0.9%; to `CC(C)(C)Sc1ccc2nn(CC(=O)NCc3ccc(Cl)cc3)c(=O)n2n1`, -5.27%.
Still for that read-out and setting: to `O=C(Cn1nc2c(N3CCOCC3)nccn2c1=O)NCc1ccc(F)cc1` belongs 0.87%.
As for `CCOc1ccc(-n2ccn3c(SCC(=O)NCc4ccccc4Cl)nnc3c2=O)cc1`, the Inhibition was -5.16%.
On the same count and under the same terms, to `O=C(CSc1nc2ccccc2n2cnnc12)NCc1ccccc1Cl` belongs -4.49%; to `CCc1ccc(N(Cc2ccc(OC)cc2)S(=O)(=O)c2cccn3c(C)nnc23)cc1`, -2.97%.
On the same count and under the same terms, to `Cc1ccc(Sc2nccn3c(=O)n(CC(=O)Nc4ccccc4C)nc23)c(C)c1` belongs -8.99%; to `CCc1nnc2c(S(=O)(=O)N(Cc3cc(F)cc(F)c3)c3ccc(C)cc3)cccn12`, -5.17%; to `Cc1ccc(Cl)cc1NC(=O)Cn1nc2c(SC3CCCCC3)nccn2c1=O`, -3.22%.
The same measure, in the same setting: to `O=C(CSc1nnc2ccc(C(=O)Nc3cccc(F)c3)cn12)Nc1ccc(F)c(F)c1` belongs 1.09%; to `COc1ccc(NC(=O)Cn2nc3c(N4CCCC4)nccn3c2=O)cc1`, 5.65%; to `CCc1ccccc1NC(=O)Cn1nc2c(SCc3ccc(Cl)cc3)nccn2c1=O`, -5.25%.
For the compound `Cc1ccc(-n2ccn3c(=O)n(Cc4ccccc4Cl)nc3c2=O)cc1C`, the Inhibition is recorded as -7.32%.
Same read-out and setting: to `O=C(NCc1ccccc1)c1ccc2nn(CC(=O)N3CCN(c4ccccc4F)CC3)c(=O)n2c1` belongs -3.36%; to `O=c1n(Cc2cccc(C(F)(F)F)c2)nc2c(S(=O)(=O)N3CCCC3)cccn12`, -1.06%; to `O=c1c2nnc(SCc3ccccc3)n2ccn1-c1ccc(Br)cc1`, -3.8%.
Same read-out and setting: under `COC(=O)c1ccc(NC(=O)Cn2nc3c4sc(N5CCCC5)nc4ncn3c2=O)cc1` stands -9.22%; under `COc1cccc(NC(=O)Cn2nc3ccc(-c4ccc(C)c(C)c4)nn3c2=O)c1`, -17.62%; under `CC(C)Sc1ccc2nn(CC(=O)Nc3ccccc3F)c(=O)n2n1`, 3.66%.
The same measure, in the same setting: to `COc1ccc(-c2nc(CSc3nc4ccccc4n4c(C(C)C)nnc34)c(C)o2)cc1OC` belongs 0.54%.
As to `Cc1ccc(-c2ccc3nn(CC(=O)Nc4ccc(Br)cc4F)c(=O)n3n2)cc1`, the Inhibition was -3%.
The same measure, in the same setting: to `CCOC(=O)N1CCN(C(=O)CCc2nnc3c4cc(-c5ccc(F)cc5)nn4ccn23)CC1` belongs 2.2%.
On the same count and under the same terms, to `COc1ccc(N2CCN(C(=O)Cn3nc4c(Oc5ccccc5)nccn4c3=O)CC2)cc1` belongs 4.58%; to `CCc1nnc2ccc(S(=O)(=O)N(Cc3ccc(F)cc3)c3ccccc3)cn12`, -12.51%.
Same read-out and setting: to `Cc1ccc(-c2ccc3nn(CC(=O)Nc4ccc(C(C)C)cc4)c(=O)n3n2)cc1C` belongs -13.87%; to `CCOc1ccc(-n2ccn3c(SCC(=O)Nc4ccc(C)c(C)c4)nnc3c2=O)cc1`, -21.19%; to `CC1CCN(C(=O)Cn2nc3n(Cc4cccs4)c(=O)c4sccc4n3c2=O)CC1`, -8.96%.
As for `COCCCNC(=O)CSc1nnc2c(=O)n(Cc3ccccc3)ccn12`, the Inhibition is listed as -1.7%.
